Measurements as given in PubChem BioAssay AID1851 (National Center for Advancing Translational Sciences (NCATS), 2009).
In all, about 16,000 compounds went through this assay and about 5,100 (32%) were called active. Another 25% or so got no clear call; they are omitted. This is one part of the list. Unmarked numbers belong to inactive results. Calls follow the shape of the dose curve; as a rule, active = well fitted curve in the direction sought with a large enough effect; inconclusive = small, poorly fitted or top-dose-only effect, or effect the other way; inactive = no such curve, though single readings can be large or run the other way.

The molecules below were run against Cytochrome P450 3A4 (Homo sapiens) (UniProt P08684) (assay: Cytochrome panel assay with activity outcomes). Conditions: recombinant CYP, pro-luciferin dealkylation, luminescence, p450-cyp3a4; series mostly up to 57.1 µM; activity, negative = inhibition: at the top concentration.
Sequence of Cytochrome P450 3A4 (Homo sapiens) (P08684 whole entry, looked up): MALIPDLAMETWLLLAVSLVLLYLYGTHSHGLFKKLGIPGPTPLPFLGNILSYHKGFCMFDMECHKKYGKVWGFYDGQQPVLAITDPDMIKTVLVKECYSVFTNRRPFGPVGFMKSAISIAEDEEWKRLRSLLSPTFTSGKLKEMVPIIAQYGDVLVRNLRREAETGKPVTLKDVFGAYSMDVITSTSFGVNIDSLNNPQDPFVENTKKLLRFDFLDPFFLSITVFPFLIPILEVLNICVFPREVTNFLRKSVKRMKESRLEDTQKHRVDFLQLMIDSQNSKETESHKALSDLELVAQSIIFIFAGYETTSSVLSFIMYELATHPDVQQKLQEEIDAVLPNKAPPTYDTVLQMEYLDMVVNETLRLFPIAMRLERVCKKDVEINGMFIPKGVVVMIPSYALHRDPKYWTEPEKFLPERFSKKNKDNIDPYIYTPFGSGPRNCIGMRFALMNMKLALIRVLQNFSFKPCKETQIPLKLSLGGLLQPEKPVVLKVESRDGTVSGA
% is scaled to controls: 0 for no effect and ±100 for the full control effect.

Compound | AC50 | activity, negative = inhibition
Cc1cc2c(c(=O)o1)[C@@H](O)[C@H]1O[C@@H]1C2=O | – | -17.6% [at 11.4 µM]
C[N+]1(C)CCc2cc(O)c(O)cc2[C@H]1Cc1ccc(O)c(O)c1 | – | -3.96% [at 11.4 µM]
C/C(CCN1CCc2nc(-c3ccccc3)c(-c3ccccc3)cc2C1)=N\O[C@@H](C)c1cn([C@@H]2COC[C@@H]2O)nn1 | – | -37.3% [at 11.4 µM]
N#Cc1ccc(CN2CCCC3(CCN(S(=O)(=O)c4ccccc4)CC3)C2)cc1 | 3.16 µM (active) | –
Cc1sc(NC(=O)/C=C/c2ccc(C(C)C)cc2)c(C#N)c1C | – | -11.7%
C/C(=C/C(=O)NCc1ccccc1)C(=O)O | – | 9.5%
N#Cc1cccc(-c2cncnc2NCc2cccnc2)c1 | 1.26 µM (active) | –
CSc1ccc(NC(=O)Nc2cc(C)ccn2)cc1 | – | -14.7% [at 11.4 µM]
CCC(C)[C@H](NC(=O)Nc1ccc(Oc2ccccc2)cc1)C(=O)O (stereo partly specified) | – | -4.13%
CN(C)c1ccc(NC(=O)c2cccc(N3C(=O)C4C5C=CC(C5)C4C3=O)c2)cc1 (stereo unspecified) | – | -26%
O=C1N=C2SCCN2/C1=C\c1c(Cl)cccc1Cl | 10 µM (active) | –
Cc1ccc(C(=O)NC(=S)NCC2CCCO2)cc1 (stereo unspecified) | – | -7.78% [at 2.29 µM]
COCCNc1cc(-c2ccccc2C)ncn1 | – | -2.95%
Oc1c(CN2CCOCC2)cc(-c2ccccc2)cc1CN1CCOCC1 | 15.8 µM (active) | –
CC(=O)Nc1ccc(C(=O)NNC(=O)CCc2ccccc2)cc1 | – | 4.97%
COc1cccc(-c2nccc(-n3ccnc3)n2)c1 | 1 µM (active) | –
CCn1c(SCC(=O)N2CCN(S(=O)(=O)c3ccccc3)CC2)nnc1-c1cccs1 | 1.12 µM (active) | –
O=C(Cn1cc(C(=O)c2ccco2)c2ccccc21)NCc1ccco1 | 25.1 µM (active) | –
Cc1cc(=O)oc2cc(O)ccc12 | – | -8.45% [at 25.6 µM]

Compound | AC50 | activity, negative = inhibition
C=Cc1c(C)c2cc3[nH]c(cc4nc(cc5nc(cc1[nH]2)C(C)=C5CCC(=O)O)C(CCC(=O)O)=C4C)c(C)c3C=C | – | -10.4%
CC(=O)Nc1ccc(-c2nnc(SCC(=O)c3ccc4c(c3)Cc3ccccc3-4)n2C)cc1 | 12.6 µM (active) | –
Nc1c(S(N)(=O)=O)cc(S(N)(=O)=O)cc1S(N)(=O)=O | – | -3.99% [at 11.4 µM]
CC(=O)NCCn1c(SCC(=O)NCc2ccco2)nc2ccccc2c1=O | 15.8 µM (active) | –
CCOC(=O)c1oc2ccccc2c1NC(=O)c1ccc(S(=O)(=O)N(C)C)cc1 | 14.1 µM (active) | –
CCC(=O)[C@@]1(C)[C@H](C)C[C@@H]2[C@@H]3CCC4=CC(=O)C=C[C@@]4(C)[C@H]3[C@H](O)C[C@]21C | – | -6.68% [at 25.6 µM]
FC(F)(F)c1ccc(/C=N/N2CCN(Cc3cccc4ccccc34)CC2)cc1 | – | 15.5% [at 2.29 µM]
O=S(=O)(Nc1cccnc1Cl)c1ccc2c(c1)OCCO2 | – | 7.34% [at 2.29 µM]
Clc1ccc(CN2CCCN(Cc3ccc(Cl)cc3)C2c2cc3ccccc3c3ccccc23)cc1 | – | -6.95% [at 11.4 µM]
CN(C)C(=O)c1ccc(-c2nc(NCc3cccnc3)c3ccccc3n2)cc1 | 12.6 µM (active) | –
CCN(c1nc(N)c(C(=O)N=C(N)N)nc1Cl)C(C)C | – | -18.6%
CN1CCN(c2ncc3nc(-c4cn(C)c5ccccc45)c(=O)n(CCc4ccccc4)c3n2)CC1 | 15.8 µM (active) | –
O=C(O)Cc1sc(-c2ccc(Cl)cc2)nc1-c1ccccc1 | inactive | –
C[C@@H]1/C=C\CC(=O)OC[C@H](C)C(=O)N2CCC[C@@H]2C(=O)OC1 | – | -18.8% [at 11.4 µM]
CCOc1ccccc1NC(=O)C(=O)NCC1CCCN1CC (stereo unspecified) | – | -6.39%
O=C(c1ccc([N+](=O)[O-])cc1)n1nc(-c2ccccc2)nc1NCc1ccccc1 | – | 13.6% [at 2.29 µM]
COCCNC(=O)C1CCN(S(=O)(=O)N2CCC3(CC2)OCCO3)CC1 | – | -8.44%
CCCC(=O)Nc1nc(C(=O)OCC)cs1 | – | -13.8%
NNS(=O)(=O)c1cc(C(=O)O)cc(C(=O)O)c1 | – | -6.08% [at 11.4 µM]

Compound | AC50 | activity, negative = inhibition
CCCCN(C)CCCNC(=O)CS(=O)Cc1nc(-c2ccc(OC)c(OC)c2)oc1C (stereo unspecified) | 14.1 µM (active) | –
COCCn1c(=O)c(-c2ccccc2)nc2cnc(Oc3ccc(OC)cc3)nc21 | 1 µM (active) | –
O=C(C(NS(=O)(=O)c1cccs1)c1ccccc1)N1CCN(c2ccccc2)CC1 (stereo unspecified) | 3.16 µM (active) | –
CCC(=O)Nc1ccccc1C(=O)OCC(=O)c1cccc2ccccc12 | 11.2 µM (active) | –
C=C(CC1([C@@H](NP(=O)(c2ccccc2)c2ccccc2)[C@H]2C[C@@H]2CCCC)CC1)c1cccc(OC)c1 | 2.51 µM (active) | –
COc1cccc(CNC(=O)CCNC(=O)Cn2ccc3ccccc3c2=O)c1 | 14.1 µM (active) | –
CC(C)CN1CCC2(CC1)CCN(C(=O)c1cccn1C)CC2 | – | 2.24%
O=C(NNc1nc2ccccc2s1)C1CC1 | – | -5.94%
Clc1ccccc1OCCCCN1CCCC1 | – | -0.971%
CC(C)CC(=O)N[C@H](C(=O)N[C@H](C(=O)N[C@@H](CC(C)C)[C@H](O)CC(=O)N[C@@H](C)C(=O)N[C@@H](CC(C)C)[C@H](O)CC(=O)O)C(C)C)C(C)C | inactive | –
COc1ccc2sc3ccccc3c(=O)c2c1OC | 17.8 µM (active) | –
COCCNc1nc(-c2ccccc2C(F)(F)F)nc2ccccc12 | 12.6 µM (active) | –
Nc1cc(Cl)ccc1Oc1ccc(Cl)cc1 | – | 13.4%
Cc1cc(NC(=O)CSc2nc3ccccc3c(=O)n2CCCC(=O)NCc2ccco2)n[nH]1 | 3.55 µM (active) | –
Cc1cc(C)c2[nH]c(=O)c(CN(Cc3ccco3)C(=O)c3cccs3)cc2c1 | 2.82 µM (active) | –
O=[N+]([O-])c1cccc(-c2nc(-c3cccs3)c(-c3cccs3)[nH]2)c1 | 12.6 µM (active) | –
COCC(=O)N1CCC2(CCCN(c3ncccn3)C2)CC1 | – | -6.09%
Cc1cc2ccc(OC(=O)c3ccc(N=C(N)N)cc3)cc2oc1=O | – | -27.2% [at 11.4 µM]
